According to PubChem BioAssay AID1159580 (chemical genetic matrix, 2015):
Among all 5,500 compounds or so, about 2,000 (36%) were called active. Inconclusive results (about 18%) are left out. No stated cut-off is given here; in the data, active means normalized growth mostly below about 0.91 (no sharp cut-off); inconclusive means no clear call, values can overlap the other calls; inactive means mostly above about 0.92. The list shows a part of the results.

Experiment: chemical genetic growth profiling, strain panel (AID 1159580);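 further: tested at 20 µM; growth read once vehicle control cultures reached saturation at 30 °C; 1 = growth at the plate median or of vehicle wells; lower values mean less growth of the strain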
Details: S. cerevisiae deletion strains, growth OD

Measured: normalized growth

CCCCCCN(CCCCCC)C(=O)Cc1c(-c2ccc(F)cc2)[nH]c2ccccc12
active: locus YNL128W, strain TEP1, active compounds read low 1.12 [resistant] | locus YNL175C, strain NOP13, active compounds read low 1.15 [resistant]
inactive: locus YAL013W, strain DEP1, active compounds read low 1.03 | locus YAL040C, strain CLN3, active compounds read low 1.03 | locus YCL061C, strain MRC1 (second series), active compounds read low 1 | locus YDR363W, strain ESC2, active compounds read low 1.01 | locus YER002W, strain NOP16, active compounds read low 1.02 | locus YGR229C, strain SMI1, active compounds read low 1.04 | locus YMR263W, strain SAP30, active compounds read low 1 | locus YMR307W, strain GAS1, active compounds read low 0.996 | locus YNL224C, strain SQS1, active compounds read low 1.07 | locus YOR083W, strain WHI5 (second series), active compounds read low 1.12 | locus YPL241C, strain CIN2, active compounds read low 1
